Only some compounds are listed: those with a hit (about 5% of all), similar ones and a draw of the others.
SENP7 block: inhibitors of human SENP7 protease | Q9BQF6 | recombinant SENP7, Z-RLRGG-aminoluciferin luminescence, 40 min | inhibition, % at 5 µM | hit rate 1.5% among 330,000 | AID 434973;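 active = inhibition above about 50% at the single test dose, limit read from the data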;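 note: plate controls were DMSO with enzyme for no effect and no enzyme buffer wells for full effect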
Target sequence (Q9BQF6 706-1050 limits assumed): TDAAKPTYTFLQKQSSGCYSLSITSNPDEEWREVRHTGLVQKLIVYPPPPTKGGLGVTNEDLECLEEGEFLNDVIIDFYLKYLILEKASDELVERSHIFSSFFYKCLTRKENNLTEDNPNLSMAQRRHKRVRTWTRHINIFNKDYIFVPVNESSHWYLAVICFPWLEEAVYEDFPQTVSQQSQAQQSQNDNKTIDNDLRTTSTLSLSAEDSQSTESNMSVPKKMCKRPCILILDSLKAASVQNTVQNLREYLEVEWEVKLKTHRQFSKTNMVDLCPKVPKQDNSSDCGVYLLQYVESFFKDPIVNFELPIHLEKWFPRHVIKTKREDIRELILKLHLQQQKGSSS
SENP8 block-1: SENP8 (human) protease inhibition; Q96LD8; recombinant SENP8, Nedd8 substrate fluorescence; inhibition, % at 20 µM; hit rate 0.64% among 360,000; AID 602440; in the data active = inhibition mostly above about 40%, no sharp cut-off; inactive = mostly below about 27%
Target sequence (Q96LD8 whole entry, looked up): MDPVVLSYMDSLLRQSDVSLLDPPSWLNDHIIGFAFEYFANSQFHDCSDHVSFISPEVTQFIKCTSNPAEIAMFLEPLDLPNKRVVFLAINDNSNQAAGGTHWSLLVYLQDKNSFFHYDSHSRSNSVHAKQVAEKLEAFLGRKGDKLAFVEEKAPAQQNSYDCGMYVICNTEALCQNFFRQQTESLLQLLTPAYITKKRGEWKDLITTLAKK
SENP6 block: inhibitors of human SENP6 protease; Recombinant SENP6 catalytic domain, aminoluciferin luminescence; inhibition, % at 10 µM; hit rate 1.8% among 330,000; AID 2599;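 active = inhibition above about 50% at the single tested dose, limit read from the data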;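 note: plate controls were DMSO wells with enzyme for no effect and DMSO wells lacking enzyme for full effect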
EBI2 antag: antagonists of human EBI2 receptor. EBI2 beta-arrestin recruitment, luminescence, 7a,25-OHC stimulated. inhibition, % at 5 µM. hit rate 0.81% among 360,000; in the data active = inhibition above about 38%;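 note: enzyme fragment complementation signal reports receptor beta-arrestin coupling in cells; 0% = agonist plus DMSO wells and 100% = wells without agonist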
SENP8 block-2: inhibitors of human SENP8 protease | AID 2540 | Q96LD8 | purified SENP8, Z-RLRGG-aminoluciferin cleavage, luminescence | hit rate 1.2% among 330,000 | inhibition, % at 10 µM; in the data active = inhibition above about 50%
AHR activator: activates the human aryl hydrocarbon receptor | activation, % at 5 µM | P35869 | AHR-responsive luciferase reporter cells, luminescence | hit rate 2.5% among 320,000; in the data active = activation above about 47%;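 note: 0% = vehicle wells and 100% = reference agonist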
SENP8 conf: confirmation of human SENP8 protease inhibitors; shares compounds with SENP7 block; Recombinant SENP8, Z-RLRGG-aminoluciferin luminescence, 60 min; inhibition, % at 12.5 µM; hit rate 40% among 6,200; AID 488912;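 active = mean inhibition across replicates above about 50%, limit read from the data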
SENP6 confirm: human SENP6 inhibition, confirmed. shares compounds with SENP7 block. recombinant SENP6, Z-RLRGG-aminoluciferin luminescence. inhibition, % at 12.5 µM. hit rate 58% among 6,200
SENP7 conf: human SENP7 inhibition, confirmed; shares compounds with SENP7 block; recombinant SENP7, Z-RLRGG-aminoluciferin luminescence, 40 min; inhibition, % at 12.5 µM; hit rate 69% among 6,200
Casp3 select: selectivity test for SENP inhibitors: human caspase-3 inhibition. shares compounds with SENP7 block. purified caspase-3, Z-DEVD-aminoluciferin luminescence, 60 min. inhibition, % at 12.5 µM. hit rate 60% among 6,200. AID 488918;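 active = mean inhibition above about 50%, limit read from the data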;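 note: plate controls were enzyme with DMSO for no effect and wells without caspase-3 for full effect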
SENP luc ctr: interferes with luciferase luminescence in SENP counter-screen. shares compounds with SENP7 block. Pre-incubated SENP8/Z-RLRGG-aminoluciferin, luciferase luminescence interference. inhibition, % at 12.5 µM. hit rate 39% among 6,200. AID 488919;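 active = mean inhibition above about 50% when retested at one dose, limit read from the data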;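 note: plate controls were DMSO wells with completed reaction for no effect and substrate without enzyme for full effect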
Numbers without * were called inactive; x = no result shown.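 Rule for the calls, unless noted: active = mean inhibition above about 50% in the one-dose retest (limit read from the data); inactive = the rest.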

SMILES	SENP7 block	SENP8 block-1	SENP6 block	EBI2 antag	SENP8 block-2	AHR activator	SENP8 conf	SENP6 confirm	SENP7 conf	Casp3 select	SENP luc ctr
Clc1ccc(-c2cn3nc4c(nc3n2)CCCC4)cc1	14	-416	55*	-2	39	12	48	62*	62*	60*	11
CCCSc1ccc2nc(-c3ccccc3)cn2c1	98*	-356	96*	41	96*	-9	98*	99*	102*	97*	93*
CN(C)c1ccc(/C=c2\sc3n(c2=O)CCCN=3)cc1	68*	-14	87*	-10	74*	-18	87*	84*	95*	85*	76*
CN(C)CCCNC(=O)c1cc2c3ccccc3n(C)c2s1	5	-95	11	-23	-1	28	x	x	x	x	x
COc1ccc(C(=O)NC(C)c2ccc(-n3ccnc3)cc2)c(OC)c1OC (configuration not stated)	-8	-2	-14	4	0	18	x	x	x	x	x
CCOC(=O)/C(=N\Nc1ncnc2ccccc12)c1ccc(C)cc1	25	30	61*	-1	62*	30	-24	56*	78*	6	20
Cc1occc1C(=O)Nc1cccc(C(F)(F)F)c1	11	11	7	-7	-1	32	x	x	x	x	x
CC(=O)Nc1ccccc1C(=O)C(=O)Nc1ccccc1	-2	33	6	-5	-8	12	x	x	x	x	x
CCOC(=O)C1=C(COC(=O)c2ccc(OC)c(S(=O)(=O)N3CCOCC3)c2)NC(=O)NC1C (configuration not stated)	x	6	x	-13	x	x	x	x	x	x	x
COc1ccccc1-c1nc2cc3ccccc3cc2nc1-c1ccccc1	4	-144	51*	16	6	26	-4	3	-5	-3	-3
COc1ccc2nc(NC(=O)c3cccc(OCc4c(C)noc4C)c3)sc2c1	47	-280	60*	28	33	-12	-2	5	71*	24	4
O=C(NCc1cc(Cl)cc(Cl)c1)c1ccc2nc([C@@H]3O[C@H](CO)[C@H](O)[C@H](O)[C@H]3O)[nH]c2c1	x	11	x	-4	x	x	x	x	x	x	x
c1coc(C2Nc3ccccc3C3OCCC23)c1 (configuration not stated)	-7	-235	-6	-2	-10	-1	x	x	x	x	x
CCC(=O)NNc1nc2c(C)cccc2s1	-7	8	-16	-8	-4	23	x	x	x	x	x
O=C(/C=C/c1ccccc1Cl)c1ccc(O)cc1	73*	22	90*	7	82*	-1	8	-4	-1	14	55*
COc1ccc([C@H]2CC(=O)C=C(c3ccc(OC)cc3OC)C2)cc1	-1	-89	-10	21	-3	2	x	x	x	x	x
O=C1/C(=C/N(C(=O)c2ccco2)c2ccc(Br)cc2)Sc2ccccc21	80*	-109	90*	5	84*	35	11	51*	72*	44	40
O=c1c2c(nc3n1CCCCC3)sc1c(O)c(Br)ccc12	34	6	65*	-5	26	-9	59*	59*	87*	69*	14
O=C(NCc1ccc(Cl)cc1)C1CCN(S(=O)(=O)N2CCOCC2)CC1	-1	4	-12	15	-6	-1	x	x	x	x	x
COc1cc2c(cc1NC(=O)CSCC(=O)O)oc1ccccc12	3	20	5	-7	-4	12	x	x	x	x	x
C/C(=N\Nc1ccccc1[N+](=O)[O-])c1ccccc1O	74*	40*	42	1	23	38	11	14	19	24	6
Cc1cc(C)cc(N(CC(=O)NCCSCc2ccccc2)S(C)(=O)=O)c1	4	10	5	7	5	0	x	x	x	x	x
Cc1ccc(N2C(=O)c3ccccc3NC2(C(=O)O)c2ccccc2)cc1Cl (configuration not stated)	2	-89	-2	0	6	7	x	x	x	x	x
C/C(=N\NC(=O)c1ccccc1O)c1c(O)cc(C)oc1=O	69*	-73	81*	-4	62*	18	13	6	1	-3	-2
C(=C\c1nc(-c2ccccc2)no1)/c1ccccc1	85*	3	84*	8	75*	13	75*	82*	94*	65*	59*
SMILES	SENP7 block	SENP8 block-1	SENP6 block	EBI2 antag	SENP8 block-2	AHR activator	SENP8 conf	SENP6 confirm	SENP7 conf	Casp3 select	SENP luc ctr
Cc1nn(-c2ccccc2)c(Cl)c1/C=N/NC(=O)c1[nH]ncc1Br	95*	9	92*	-54	92*	-8	8	94*	102*	95*	20
COc1cc(N/N=C/c2ccc(N(C)C)cc2)ncn1	97*	-389	96*	10	93*	79*	70*	81*	94*	78*	23
O=C1c2ccccc2[C@@H]2Cc3csc[n+]3[C@H]12	x	2	x	4	x	x	x	x	x	x	x
CC(C)C(=O)NCc1cc(-c2ccccc2)no1	-6	6	-7	-4	-11	4	x	x	x	x	x
CC1=NN(C(N)=S)C(=O)C1N=Nc1ccc(O)cc1 (configuration not stated)	22	0	28	-3	13	x	x	x	x	x	x
c1ccc2cc(OCc3nc4ccccc4[nH]3)ccc2c1	77*	5	87*	15	80*	0	47	68*	95*	66*	40
Cn1cnc2c1c(=O)n(Cc1ccc(Cl)cc1Cl)c(=O)n2C	-3	3	2	1	-4	0	x	x	x	x	x
COc1ccc(/C=N/NC(=O)CC#N)cc1Oc1nc(Cl)ncc1F	-7	12	5	-15	-3	3	x	x	x	x	x
Cn1c(=O)c2c(nc(NCC3CCCO3)n2C)n(C)c1=O (configuration not stated)	51*	3	7	-9	-2	2	4	6	12	8	3
CN(Cc1ccccc1)C(=O)c1ccc2c(c1)NC(=O)C(N1CCOCC1)S2 (configuration not stated)	x	10	x	-3	x	x	x	x	x	x	x
O=C(NCC1CCCO1)c1coc2nc3ccccc3nc12 (configuration not stated)	8	-495	7	2	10	16	x	x	x	x	x
COc1ccc(OCC(=O)Nc2nccs2)cc1	83*	13	26	-2	62*	15	78*	79*	95*	93*	79*
Cc1cc(C)n(CC(O)Cn2c3ccc(Cl)cc3c3cc(Cl)ccc32)c(=O)n1 (configuration not stated)	95*	4	-9	15	-7	0	2	4	7	-2	2
CCCCCCOC(=O)c1ccc(OC(=O)c2cccnc2)cc1	-1	6	53*	-31	44	0	0	10	47	14	-2

High-throughput results as filed in PubChem.
